Screens (PubChem BioAssay)
A selection: hits, their analogues and other compounds. The true share with any hit is near 7.5%.
Rab9 prom act: Rab9 promoter activation; Huh7 Rab9 promoter-luciferase reporter, luminescence, 24 h; Potency, µM (doses to about 9.22 µM), usual class: activators; 2.8% of 320,000 active; further: nearly all actives have a fitted effect of over 60% in size
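Cells were plated at 1500 per well in reduced-serum medium with 10% FBS and left 2 h. Compound in DMSO was then added for 24 h at 37 °C. Reporter signal was read by luminescence after 10 min with luciferase detection reagent.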
SMN2 splice up: enhancers of SMN2 splice variant expression. HEK293 SMN2-luciferase splicing reporter, luminescence, 30-36 h. Potency, µM (series often up to 46.1 µM), actives largely listed as activators. 2.8% of 210,000 active. AID 1458; further: nearly all actives have a fitted effect of over 55% in size
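HEK293 cells carry an SMN2 […]–luciferase reporter in which exon 7 inclusion puts luciferase in frame. Cells were plated 10-12 h before compound addition, then incubated 30-36 h at 37C. ONE-Glo luminescence was read; sodium butyrate at 4.5 mM final served as control.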
Luc counter: Kinase-Glo luciferase inhibition (counter-screen) | Kinase-Glo luciferase, ATP luminescence, 8 min | Potency, µM (series often up to 38.3 µM), most hits filed as inhibitors | 0.28% of 200,000 active; further: nearly all actives have a fitted effect of over 60% in size
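Luminescence was the read-out, taken after 8-minute incubation at ambient temperature. Luciferase turned over luciferin with 10 uM ATP in imidazole pH 7.2 buffer containing KCl, MgCl2, Tween 20 and BSA.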
NPC1 promoter act: activators of NPC1 promoter | 2.4% of 320,000 active | Potency, µM (highest dose often 9.22 µM), actives largely listed as activators | AID 485313 | Huh7 NPC1 promoter luciferase reporter, 24 h; further: nearly all actives have a fitted effect of over 60% in size
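NPC1 promoter–luciferase Huh7 cells; 24 h compound; luminescence.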
ELG1 genotox: genotoxicity induction in ELG1-luciferase HEK293T cells | HEK293T ELG1-luciferase reporter, luminescence, 16 h | Potency, µM (titrated, usually from 46 µM), hits mostly activators | 1.3% of 330,000 active; further: nearly all actives have a fitted effect of over 60% in size
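16 hr compound incubation (37 °C, 5% CO2) of HEK293T cells carrying luciferase-tagged ELG1; luciferase then measured by ONE-Glo luminescence after 30 min at RT.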
FLuc modulator: inhibits or activates purified firefly luciferase, miR-21 counter-screen. P08659. purified FLuc, Km substrates, luminescence inhibition. Potency, µM (titrated, usually from 57.5 µM), hits mostly inhibitors. 6.9% of 360,000 active; further: nearly all actives have a fitted effect of over 55% in size
Target sequence (P08659 whole entry, looked up): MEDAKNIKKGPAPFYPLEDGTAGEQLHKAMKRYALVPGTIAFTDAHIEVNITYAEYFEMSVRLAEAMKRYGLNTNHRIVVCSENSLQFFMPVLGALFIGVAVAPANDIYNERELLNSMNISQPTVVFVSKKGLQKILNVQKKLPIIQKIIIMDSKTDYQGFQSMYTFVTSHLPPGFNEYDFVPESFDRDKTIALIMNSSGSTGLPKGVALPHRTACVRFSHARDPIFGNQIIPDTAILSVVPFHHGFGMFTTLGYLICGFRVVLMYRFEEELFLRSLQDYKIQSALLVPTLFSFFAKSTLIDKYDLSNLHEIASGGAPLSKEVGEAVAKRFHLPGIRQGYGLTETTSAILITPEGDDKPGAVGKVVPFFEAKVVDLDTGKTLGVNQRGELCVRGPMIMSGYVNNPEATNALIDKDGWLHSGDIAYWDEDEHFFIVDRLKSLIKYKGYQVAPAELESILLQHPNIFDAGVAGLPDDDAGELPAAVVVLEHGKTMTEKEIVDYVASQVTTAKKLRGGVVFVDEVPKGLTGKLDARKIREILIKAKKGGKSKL
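Biochemical qHTS of compounds, final roughly 60 µM downward over six points, against 10 nM purified firefly luciferase using Km concentrations of substrates (10 uM D-luciferin, 10 uM ATP) in Tris acetate pH 7.5 buffer; luminescence output.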
Each line names hits and unclear results; the compound was inactive in the other large screens; ! = not confirmed by another sample. The call rests on the fitted dose curve; in most records, active means well fitted curve in the direction sought with a large enough effect; inconclusive means small, poorly fitted or top-dose-only effect, or another doubt; inactive means no such curve, though single readings can be large; an effect the other way counts as inactive or inconclusive.

O=C(Nc1ccc(NC(=O)c2ccco2)nc1)c1ccco1	Rab9 prom act 0.32µM, SMN2 splice up 2.5µM, NPC1 promoter act 0.4µM, FLuc modulator 4.8µM
O=C(NNC(=S)NC1CCCCC1)c1sc2ccccc2c1Cl	FLuc modulator inconclusive
COC(=O)c1ccc(N/C=C\C(=O)c2ccc3c(c2)OCO3)cc1	Rab9 prom act inconclusive, NPC1 promoter act inconclusive, FLuc modulator inconclusive (no result: SMN2 splice up)
CCOC(=O)c1c(S(=O)(=O)N2CCC(C(=O)Nc3ccc(C)cn3)CC2)c(C)n(C)c1C	none (no result: Rab9 prom act, SMN2 splice up, Luc counter, NPC1 promoter act, ELG1 genotox)
COc1cc(/C=N/NC(=O)c2ccc(CSc3nc4ccccc4[nH]3)cc2)cc(OC)c1OC	SMN2 splice up inconclusive, FLuc modulator inconclusive
Cc1oc(-c2ccc(C(=O)NCc3ccc(Cl)cc3)cc2)nc1CS(=O)(=O)c1ccccc1	none (no result: Rab9 prom act, SMN2 splice up, Luc counter, NPC1 promoter act, ELG1 genotox)
N#C/C(=C(/O)CN1CCCC1)c1nc(-c2ccccc2)cs1	Rab9 prom act 3.2µM, NPC1 promoter act 4µM, ELG1 genotox inconclusive, FLuc modulator 19µM (no result: SMN2 splice up, Luc counter)
Cc1ccc(C2=N/C(=C/N3CCOCC3)C(=O)O2)cc1	Rab9 prom act 3.55µM, SMN2 splice up 11.2µM, NPC1 promoter act inconclusive, ELG1 genotox 16.4µM, FLuc modulator 12µM
CC1=C(C)CC(C(=O)NNC(=O)c2ccccc2)C(C(=O)O)C1 (stereo not given)	none
Cc1ccc(C(=O)c2oc3ccccc3c2NC(=O)c2cc(-c3ccc(Cl)cc3)on2)cc1	none (no result: Rab9 prom act, SMN2 splice up, Luc counter, NPC1 promoter act, ELG1 genotox)
COc1ccc(-c2[nH]c(-c3ccc(OC)c(OC)c3)nc2SCC(=O)Nc2ccccc2)cc1	none (no result: Rab9 prom act, Luc counter, NPC1 promoter act, ELG1 genotox)
Cc1cc(C(=O)COC(=O)c2ccc(Br)o2)c(C)n1Cc1ccco1	Rab9 prom act 3.2µM, ELG1 genotox inconclusive, FLuc modulator 2.7µM
CN(c1ccccc1)S(=O)(=O)c1nnc(NC(=O)C2CCCCC2)s1	FLuc modulator 0.675µM! (no result: SMN2 splice up, Luc counter)
Cc1cc(NCCCn2ccnc2)n2ncc(-c3ccc(Cl)cc3)c2n1	Rab9 prom act 0.562µM, NPC1 promoter act 0.447µM, ELG1 genotox inconclusive, FLuc modulator 0.953µM
CCCCC	none (no result: Rab9 prom act, Luc counter, NPC1 promoter act, ELG1 genotox, FLuc modulator)
Cc1ccc(-c2csc(NC(=O)c3ccc(F)cc3)c2C(=O)O)cc1	Rab9 prom act 4µM, NPC1 promoter act inconclusive, FLuc modulator 12µM (no result: SMN2 splice up, Luc counter)
Cc1[nH]n(-c2ccccc2)c(=O)c1/C=N/NC(=O)c1cccc(F)c1	ELG1 genotox inconclusive, FLuc modulator 9.53µM (no result: SMN2 splice up, Luc counter)
COc1cccc(CNC(=O)c2sc3ncccc3c2-n2c(C)ccc2C)c1OC	none (no result: Rab9 prom act, SMN2 splice up, Luc counter, NPC1 promoter act, ELG1 genotox)
N#Cc1c(NC(=O)CSc2nnnn2C2CCCCC2)sc2c1CCCC2	none (no result: SMN2 splice up, Luc counter)
COc1ccc(-c2nc3ccccc3c(=O)o2)cc1OC	FLuc modulator 8.5µM
COc1ccc(/C=N/Nc2cc(C)nc(N)n2)cc1	SMN2 splice up inconclusive, FLuc modulator 19µM
O=C(Nc1nnc(SCC(=O)N2CCCCC2)s1)c1cccs1	SMN2 splice up inconclusive, FLuc modulator 19µM
COc1ccc(-c2nc3sc(CCNS(=O)(=O)c4c(C)cc(C)cc4C)c(C)n3n2)cc1	none (no result: Rab9 prom act, SMN2 splice up, Luc counter, NPC1 promoter act, ELG1 genotox)
Cc1onc(NC(=O)c2ccc(Cl)cc2Cl)c1Br	Rab9 prom act 3.16µM, NPC1 promoter act inconclusive, ELG1 genotox inconclusive, FLuc modulator inconclusive (no result: SMN2 splice up)
CC(C)Oc1ccc(CNC(=O)c2cccc(NC(=O)c3nsc4ccccc34)c2)cc1	FLuc modulator 9.5µM (no result: Rab9 prom act, SMN2 splice up, Luc counter, NPC1 promoter act, ELG1 genotox)
Cc1cnn(C(=S)NCCc2ccccc2)c1	Rab9 prom act inconclusive, SMN2 splice up inconclusive, NPC1 promoter act inconclusive, ELG1 genotox 15µM, FLuc modulator 19µM
CCC(=O)Nc1nc(C)c(-c2csc(Nc3ccc(C(=O)O)cc3)n2)s1	FLuc modulator 17µM (no result: SMN2 splice up, Luc counter)
CC1(C)CC(NC(=O)c2sc3cc(Cl)ccc3c2Cl)CC(C)(C)N1	none
COC(=O)c1ccccc1NC(=O)CSc1c2c(nc3ccc(Cl)cc13)CCCC2	none (no result: Rab9 prom act, Luc counter, NPC1 promoter act, ELG1 genotox)
S=C(Nc1ccc(Oc2ccccc2)cc1)NC1CCCC1	SMN2 splice up inconclusive, FLuc modulator inconclusive
CCCCN1C(=O)C(=O)N(c2ccccc2)C1=S	Rab9 prom act 3.5µM, SMN2 splice up 11µM, NPC1 promoter act 3.2µM, ELG1 genotox inconclusive, FLuc modulator 12µM
Cc1cc(C(=O)Nc2ccc([N+](=O)[O-])cn2)cs1	Rab9 prom act 3.5µM, NPC1 promoter act 2.5µM, ELG1 genotox 9.2µM, FLuc modulator 11µM (no result: SMN2 splice up, Luc counter)
O=[N+]([O-])c1ccccc1OCCCn1cnc2ccccc21	Rab9 prom act 2µM, SMN2 splice up 11.2µM, NPC1 promoter act 2.82µM, ELG1 genotox inconclusive, FLuc modulator 5.36µM
